For test [1], the target named is Cell division control protein 42 homolog (Homo sapiens) (UniProt P60953). The test is described as follows: activated mutant Cdc42 GTP-binding inhibitors, dose response, biochemical, multiplex bead flow cytometry, Bodipy-FL-GTP (AID 1333;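 active means fitted half-maximal concentration within the tested dose range, moderate curve steepness, a statistically real signal drop, and little compound fluorescence or tag-binding interference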).
The target is the same in test [2]. The experiment in a line: wildtype Cdc42 GTP-binding inhibitors, dose response, biochemical, multiplex bead flow cytometry, Bodipy-FL-GTP (AID 1334;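 active means fitted half-maximal concentration within the tested range, moderate curve steepness, significant signal drop, and little compound fluorescence or bead-linkage interference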). To be noted: bead-based flow cytometry, Bodipy-FL-GTP binding to GST-Cdc42; at 100 µM (top of the series) unless noted.
Test [3] has as its target GTPase HRas (Homo sapiens) (UniProt P01112). The experiment in a line: inhibitors of GTP binding to wildtype Ras, dose response, biochemical, multiplex bead flow cytometry (AID 1335;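 active means fitted half-maximal concentration within 10 nM to 100 µM, steepness 0.5 to 2, significant signal drop, low assay interference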). As to conditions: bead-based flow cytometry, Bodipy-GTP binding to GST-Ras; at 100 µM (top of the series) unless noted. (A flow cytometer gives signals particle by particle.)
In test [4] the test system is Ras-related protein Rab-7a (dog), GTP binding. The experiment in a line: Rab7 GTP binding inhibitors, potency, dose response, biochemical, wildtype, multiplex bead flow cytometry (AID 1336; call rule not given here).
Test [5] concerns the target Ras-related C3 botulinum toxin substrate 1 (Homo sapiens) (UniProt P63000). The test is described as follows: wildtype Rac1 GTP binding inhibitors, dose response, biochemical, multiplex bead flow cytometry (AID 1340). As to conditions: GST-Rac1 beads, Bodipy-FL-GTP binding; at 100 µM (top of the series) unless noted.
The target in test [6] is GTPase HRas (Homo sapiens) (UniProt P01112). The experiment in a line: activated Ras mutant GTP binding inhibitors, dose response, biochemical, multiplex bead flow cytometry (AID 1341;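 active means dose-response curve with midpoint inside the tested range, moderate steepness, significant amplitude and little compound fluorescence or bead-attachment interference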;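 further: GST-tagged constitutively activated Ras mutant immobilized on beads and multiplexed with other GTPases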).

For part of these data: Results with a measured potency or affinity are listed apart. Calls of active or inactive are those of the source.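 How the source made its calls, unless noted: active means dose curve with midpoint inside tested range, moderate steepness, plateau gap beyond fit error, low compound glow and bead-link interference; inactive means the rest.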

Chain of Cell division control protein 42 homolog (Homo sapiens) (P60953 whole entry, looked up): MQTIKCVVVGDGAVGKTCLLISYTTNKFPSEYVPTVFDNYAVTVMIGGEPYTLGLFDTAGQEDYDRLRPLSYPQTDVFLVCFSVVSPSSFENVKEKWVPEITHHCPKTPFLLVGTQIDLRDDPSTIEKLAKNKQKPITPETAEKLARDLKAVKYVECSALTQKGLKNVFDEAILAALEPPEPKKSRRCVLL
Chain of GTPase HRas (Homo sapiens) (P01112 whole entry, looked up): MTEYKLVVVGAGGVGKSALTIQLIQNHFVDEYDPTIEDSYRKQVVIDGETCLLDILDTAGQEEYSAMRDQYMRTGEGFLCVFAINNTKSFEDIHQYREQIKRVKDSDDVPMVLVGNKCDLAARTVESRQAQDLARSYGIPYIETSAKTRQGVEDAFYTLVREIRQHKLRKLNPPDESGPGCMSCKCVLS

Consider `CC(=O)Nc1ccc(N2C(=O)c3ccc(C(=O)Nc4nnc(SCc5ccc(F)cc5)s4)cc3C2=O)cc1`, for which the call in test [1], in test [4] and in test [6] was inactive. Moreover, the fluorescence, percent of control (lower = inhibition) in test [2] came out at 43.1%. This compound also displayed a GTP binding, percent of control in test [3] of 92.1%. The GTP binding signal, raw median fluorescence (lower = inhibition) (MCF (arbitrary fluorescence units)) in test [5] worked out at 253.
`Cc1ccccc1Nc1cc(C(=O)O)c2ccccc2n1`: the result in test [1], in test [4] and in test [6] was inactive. In test [2], the fluorescence, percent of control (lower = inhibition) was found to be 62.2%. The same compound registered a GTP binding, percent of control in test [3] of 86.6%. Also, the GTP binding signal, raw median fluorescence (lower = inhibition) (MCF (arbitrary fluorescence units)) in test [5] stood at 32.7.
Regarding `Cc1c(C(=O)N/N=C/c2ccc(O)c(Br)c2)sc(N)c1C#N`, the result in test [1], in test [4] and in test [6] was inactive. Also, in test [2], the fluorescence, percent of control (lower = inhibition) was determined as 27.1%. In addition, the GTP binding, percent of control in test [3] worked out at 64.7%. The same compound came in with a GTP binding signal, raw median fluorescence (lower = inhibition) (MCF (arbitrary fluorescence units)) in test [5] of 151.
In the case of `C=CCc1ccc(OCc2ccc(C(=O)O)o2)c(OC)c1`, the compound was classed as inactive in test [1], in test [4] and in test [6]. Moreover, the fluorescence, percent of control (lower = inhibition) in test [2] came out at 58.9%. Further, the GTP binding, percent of control in test [3] amounted to 86.5%. The compound further showed a GTP binding signal, raw median fluorescence (lower = inhibition) (MCF (arbitrary fluorescence units)) in test [5] of 31.4.
Regarding `Nc1nonc1C(=O)NCCN=Cc1cc(Cc2ccccc2)cc(Br)c1O`, the call in test [1], in test [4] and in test [6] was inactive. The fluorescence, percent of control (lower = inhibition) in test [2] is 55.5%. For the same compound, the GTP binding, percent of control in test [3] worked out at 59%. In test [5], this compound registered a GTP binding signal, raw median fluorescence (lower = inhibition) (MCF (arbitrary fluorescence units)) of 192.
`COc1cc(/C=C/c2ccc3cccc([N+](=O)[O-])c3n2)ccc1OCC(=O)O`: the outcome in test [1], in test [4] and in test [6] was inactive. In addition, in test [2], the fluorescence, percent of control (lower = inhibition) came to 32.7%. This compound also yielded a GTP binding, percent of control in test [3] of 76.2%. In test [5], this compound showed a GTP binding signal, raw median fluorescence (lower = inhibition) (MCF (arbitrary fluorescence units)) of 160.
Take `COc1cccc(-n2nc3c(-n4ncc(C#N)c4N)nnc(C)c3c2C)c1`: the result in test [1], in test [4] and in test [6] was inactive. Further, the fluorescence, percent of control (lower = inhibition) in test [2] turned out to be 54.8%. The compound further had a GTP binding, percent of control in test [3] of 64.6%. In test [5], this compound gave a GTP binding signal, raw median fluorescence (lower = inhibition) (MCF (arbitrary fluorescence units)) of 212.
`N#C/C(=C(/O)COc1ccc(Br)cc1)c1nnc2n1CCCCC2`: the result in test [1], in test [4] and in test [6] was inactive. Also, in test [2], the fluorescence, percent of control (lower = inhibition) worked out at 29.2%. Moreover, the GTP binding, percent of control in test [3] was 79.2%. The compound further had a GTP binding signal, raw median fluorescence (lower = inhibition) (MCF (arbitrary fluorescence units)) in test [5] of 262.
With `Cc1ccc(C)c(N(CC(N)=O)S(C)(=O)=O)c1`, the compound was classed as inactive in test [1], in test [4] and in test [6]. Also, the fluorescence, percent of control (lower = inhibition) in test [2] stood at 103%. The GTP binding, percent of control in test [3] was determined as 135%. Besides, the GTP binding signal, raw median fluorescence (lower = inhibition) (MCF (arbitrary fluorescence units)) in test [5] was 164.
For the compound `CCOC(=O)c1c(C)[nH]c(C)c1C(=O)COc1ncnc2cc([N+](=O)[O-])ccc12`, the compound was classed as inactive in test [1], in test [4] and in test [6]. In addition, the fluorescence, percent of control (lower = inhibition) in test [2] is 33.9%. The compound further gave a GTP binding, percent of control in test [3] of 76.2%. In test [5], the GTP binding signal, raw median fluorescence (lower = inhibition) (MCF (arbitrary fluorescence units)) is 186.
As to `Cc1cccc(OCCn2c(SCCC(=O)O)nc3ccccc32)c1`, the call in test [1], in test [4] and in test [6] was inactive. Further, in test [2], the fluorescence, percent of control (lower = inhibition) was found to be 58%. The compound further returned a GTP binding, percent of control in test [3] of 85.4%. The compound further had a GTP binding signal, raw median fluorescence (lower = inhibition) (MCF (arbitrary fluorescence units)) in test [5] of 28.9.
Regarding `O=C(COC(=O)/C=C/c1cccc([N+](=O)[O-])c1)NCc1ccc2c(c1)OCO2`, the compound was called inactive in test [1], in test [4] and in test [6]. The fluorescence, percent of control (lower = inhibition) in test [2] came to 34.8%. Moreover, the GTP binding, percent of control in test [3] was 82.9%. The compound also came in with a GTP binding signal, raw median fluorescence (lower = inhibition) (MCF (arbitrary fluorescence units)) in test [5] of 254.
For the compound `O=S(=O)(N/N=C\c1cccnc1)c1ccccc1`, the compound was classed as inactive in test [1], in test [4] and in test [6]. The fluorescence, percent of control (lower = inhibition) in test [2] is 53.2%. The compound also came in with a GTP binding, percent of control in test [3] of 67.9%. The compound further returned a GTP binding signal, raw median fluorescence (lower = inhibition) (MCF (arbitrary fluorescence units)) in test [5] of 227.
In the case of `COc1cc2[nH]c(=S)nc(NCCc3ccc(S(N)(=O)=O)cc3)c2cc1OC`, the compound was called inactive in test [1], in test [4] and in test [6]. The fluorescence, percent of control (lower = inhibition) in test [2] came out at 36.7%. Moreover, in test [3], the GTP binding, percent of control worked out at 81.9%. In test [5], the GTP binding signal, raw median fluorescence (lower = inhibition) (MCF (arbitrary fluorescence units)) came to 268.
Take `O=C(O)CSc1ccc2nnc(-c3cccnc3)n2n1`: the call in test [1], in test [4] and in test [6] was inactive. Moreover, the fluorescence, percent of control (lower = inhibition) in test [2] is 35.6%. The GTP binding, percent of control in test [3] worked out at 73.9%. For the same compound, the GTP binding signal, raw median fluorescence (lower = inhibition) (MCF (arbitrary fluorescence units)) in test [5] is 151.
Regarding `CCCc1nc2oc3c(=O)[nH]cnc3c2c2c1CCCC2`, the outcome in test [1], in test [4] and in test [6] was inactive. Further, the fluorescence, percent of control (lower = inhibition) in test [2] worked out at 35.5%. This compound displayed a GTP binding, percent of control in test [3] of 79.1%. In test [5], this compound showed a GTP binding signal, raw median fluorescence (lower = inhibition) (MCF (arbitrary fluorescence units)) of 193.

For the origin of these results see PubChem BioAssay.
